Source: PubChem BioAssay (National Center for Advancing Translational Sciences (NCATS))
DT40 TDP1 no CPT: qHTS for Inhibitors of human tyrosyl-DNA phosphodiesterase 1 (TDP1): qHTS in cells in absence of CPT; AID 686978, 2013; DT40 Tdp1-/- hTDP1 cells, no CPT, ATP luminescence, 48 h; 15% of 420,000 active; Potency, µM (doses to about 46.2 µM), most hits filed as inhibitors; also: nearly all actives have a fitted effect of over 55% in size
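Compound effects on proliferation are scored in DT40 Tdp1-/-;hTDP1 cells in the absence of CPT. ATP levels (CellTiter-Glo luminescence) are recorded after a ≥48 hr, 37 °C incubation.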
DT40 TDP1 CPT: DT40-hTDP1 cell growth loss with CPT | chicken DT40 Tdp1-/-;hTDP1 cells + 20 nM CPT, ATP luminescence, 48 h | Potency, µM (titrated, usually from 46.2 µM), usual class: inhibitors | 12% of 420,000 active | AID 686979; also: nearly all actives have a fitted effect of over 55% in size
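Cell growth measured by CellTiter-Glo luminescence after a minimum 48 h, 37 C compound exposure with 20 nM CPT in Tdp1-knockout DT40 cells stably expressing hTDP1, seeded 400/well; qHTS titration format.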
HT1080 IDH1KD tx: toxicity to HT-1080 IDH1 knockdown cells (counter line). 2% of 360,000 active. HT-1080 IDH1 knockdown viability, ATP luminescence, 48 h. Potency, µM (highest dose often 46.1 µM), actives largely listed as cytotoxic
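IDH1KD HT-1080 cells, 750/well, RPMI + 5% FBS; compound pinned after 2 h settling; 48 h, 37 °C; CellTiter-Glo luminescence; % activity normalised to DMSO and no-cell wells; curves fitted, classed by r2 and efficacy.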
HT1080-NT tox: kills 2HG-producing HT-1080-NT fibrosarcoma cells; HT-1080-NT fibrosarcoma viability, CellTiter-Glo ATP luminescence, 48 h; Potency, µM (series often up to 46.1 µM), hits mostly cytotoxic; AID 686970; 1.6% of 360,000 active;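 also: NT is the 2HG producing partner of a matched IDH1 knockdown line; nearly all actives have a fitted effect of over 55% in size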
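Read-out is CellTiter-Glo luminescence after 10 minutes at room temperature, following 48 hours' compound treatment of HT-1080-NT cells (750 cells/well, RPMI, 5% FBS, 37 degrees C).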
KB-3-1 cytotox: kills parental KB-3-1 adenocarcinoma cells. Potency, µM (top dose mostly 46.1 µM), most hits filed as cytotoxic. 1.4% of 400,000 active. KB-3-1 viability, CellTiter-Glo ATP luminescence, 72 h; also: nearly all actives have a fitted effect of over 60% in size
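Luminescent ATP read-out (CellTiter-Glo) measures survival of drug-naive KB-3-1 cells after 72 h compound exposure at 37 °C. Titration series was screened from lowest to highest concentration, with DMSO vehicle plates as background controls.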
KB-V1 MDR tox: kills drug-selected multidrug resistant KB-V1 cells | KB-V1 MDR cells viability, CellTiter-Glo, 72 h | Potency, µM (highest dose often 46.1 µM), hits mostly cytotoxic | 3.4% of 400,000 active | AID 1347076; also: nearly all actives have a fitted effect of over 60% in size
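KB-V1, DMEM (no phenol red) + 10% FBS; cpd pin-transferred, titration series; 72 h, 37 degrees C; CellTiter-Glo, luminescence. Data normalized, curve-fit.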
Hits are given with their value; . = inactive; ? = inconclusive; / = no result given. Hits are enriched below; roughly 19% of the tested compounds scored in any of these assays. Calls follow the shape of the dose curve; as a rule, active = well fitted curve in the direction sought with a large enough effect; inconclusive = small, poorly fitted or top-dose-only effect, or another doubt; inactive = no such curve, though single readings can be large; an effect the other way counts as inactive or inconclusive.

SMILES	DT40 TDP1 no CPT	DT40 TDP1 CPT	HT1080 IDH1KD tx	HT1080-NT tox	KB-3-1 cytotox	KB-V1 MDR tox
Cc1ccc(Nc2c(N)c(=O)oc3ccccc23)cc1	25.9µM	?	?	?	?	?
O=C(Nc1c2c(nc3ccccc13)CCCC2)c1ccccc1Cl	.	.	.	.	.	.
COC/C=C/C1=CC2=CC(=O)C(C)(OC(=O)c3cnc4ccccc4n3)C(=O)C2=CN1c1ccccc1 (stereo unspecified)	16µM	?	.	.	.	.
CC1(C(=O)OCC(=O)Nc2cc(S(=O)(=O)N3CCOCC3)ccc2Cl)CC1(Cl)Cl (stereo unspecified)	?	?	.	.	.	.
COC(=O)N/N=C/c1cccnc1	.	.	.	?	.	.
O=C(COc1ccccc1F)Nc1ccc(Cl)c(-c2nc3ccccc3[nH]2)c1	13µM	?	/	/	.	?
Clc1cccc(Cl)c1Cn1c(-c2cccnc2Cl)nc2ccccc21	?	?	.	.	.	.
Cc1cc2oc3cc(NCCC4CCCN4C)ccc3c(=O)c2cc1C (stereo unspecified)	5.8µM	8.2µM	?	?	.	.
CCOC(=O)c1c(C)[nH]c(C2=NNC(=Nc3ccccc3OC)SC2)c1C	18.4µM	?	?	?	18.4µM	?
CCc1cccc2sc(N(CCCN3CCOCC3)C(=O)CS(=O)(=O)c3ccccc3)nc12	?	?	.	.	.	.
Cc1cccc(C(=O)NC(=S)Nc2ccc(S(=O)(=O)N(C)c3ccccc3)cc2)c1	13µM	?	.	.	.	?
O=C(Cn1ncc2c3ccccc3n(Cc3ccccc3)c2c1=O)NC1CCCC1	.	.	.	.	.	.
C=CCNC(=O)c1ccc([N+](=O)[O-])c(Cl)c1	.	.	.	.	.	.
Cc1ccc(-n2c(=O)[nH]c3sc4c(c3c2=O)CCNC4)cc1C	.	?	/	/	.	.
Cc1nn(-c2ccccc2)c(N)c1-c1ccccc1	.	.	.	.	.	.
CCOC(=O)c1c(NC(=O)CCN2CCOCC2)sc(C)c1-c1ccccc1	23µM	21µM	.	.	.	.
COc1cc(OC)cc(C(=O)/C=C2\Sc3ccccc3N2C)c1	.	.	.	?	.	.
Cc1ccccc1C(=O)NNC(=S)NC(=O)c1cccs1	18µM	21µM	?	?	.	.
Cc1cccc2cc(CN(Cc3cccs3)S(=O)(=O)c3ccc4c(c3)OCCO4)c(=O)[nH]c12	23.1µM	?	.	.	?	5.17µM
COc1ccc(NC(=O)CSc2c3c(nc4ccccc24)CCC3)c(OC)c1	21µM	?	?	?	.	?
Cc1ccc(S(=O)(=O)NCCC(=O)NCC(c2cccs2)N(C)C)cc1 (stereo unspecified)	.	.	.	.	.	.
CC(=O)Nc1cccc(NC(=O)c2ccc3c(c2)CCN3S(=O)(=O)c2ccccc2)c1	?	?	.	.	.	?
Nc1cccc(S(=O)(=O)N2CCOCC2)c1	.	.	/	/	?	.
COc1ccccc1-c1csc(C(O)c2ccc(F)c(F)c2)n1 (stereo unspecified)	.	.	?	?	.	.
CC(=O)N1CCN(c2ccc(NC(=O)c3ccc(C(C)(C)C)cc3)cc2)CC1	25.9µM	?	?	?	.	?
SMILES	DT40 TDP1 no CPT	DT40 TDP1 CPT	HT1080 IDH1KD tx	HT1080-NT tox	KB-3-1 cytotox	KB-V1 MDR tox
CC(=O)C(=Cc1ccc(Cl)cc1)C(=O)c1ccccc1	18µM	18µM	?	?	?	?
O=C(NCc1ccccc1)C(c1ccccc1F)n1c(=O)c(-c2cc3ccccc3[nH]2)nc2ccccc21 (stereo unspecified)	?	?	?	?	.	.
CC(NC(=O)c1ccc2c(c1)N(Cc1ccc(Cl)cc1)C(=O)c1ccccc1S2(=O)=O)c1ccccc1 (stereo unspecified)	.	.	/	/	.	.
CCN(CC)c1ccc2c(-c3ccc(S(=O)(=O)O)cc3S(=O)(=O)[O-])c3ccc(=[N+](CC)CC)cc-3oc2c1	7.31µM	?	?	?	?	?
Cc1ccccc1NC(=O)Cn1cc(S(=O)(=O)c2ccccc2)c(=O)c2ccccc21	.	.	/	/	.	.
CC(=O)c1cc(-c2ccc(F)cc2)n(CC(=O)NC2CCCCCC2)c1C	16.4µM	?	/	/	.	.
COc1cc(NC(=O)COc2cc(O)c3c(c2)OC(C)(C)CC3=O)cc(OC)c1	13µM	16µM	.	.	.	?
Cc1ccc(OCc2nc3c4c(ncn3n2)-c2ccccc2CC42CCCC2)cc1	?	.	.	.	.	?
O=C(Nc1ccncc1)Nc1ccc(F)c(Cl)c1	?	16µM	.	.	.	.
CCc1cc(C(=O)Nc2cc(S(=O)(=O)N(CC)CC)ccc2N2CCN(C)CC2)sc1C	.	.	.	.	.	.
C=Cc1ccc(CSc2nc(-c3ccccc3Cl)nc3c2Cc2c(CO)cnc(C)c2O3)cc1	?	?	/	/	.	.
COc1ccc(/C=C2\C(=O)N(c3c(Cl)cc(Cl)cc3Cl)N=C2NC(=O)c2cccc([N+](=O)[O-])c2)cc1	?	18.4µM	.	.	?	?
CCOC(=O)c1cc2c(=O)n3ccccc3nc2n(CC2CCCO2)c1=NC(=O)c1ccc(OCC)cc1 (stereo unspecified)	5.8µM	6.5µM	/	/	.	.
CN1CCN(CCOC2Cc3ccccc3Sc3ccc(Cl)cc32)CC1 (stereo unspecified)	20.6µM	?	.	.	?	23.1µM
CCC(C)c1ccc(NC(=O)c2cccnc2)cc1 (stereo unspecified)	.	?	?	.	.	20.6µM
Cc1nnc(Sc2nc3c(c(=O)[nH]c(=O)n3C)n2CCc2ccccc2)s1	.	.	.	.	.	.
O=C(CCc1nc2ccccc2c(=O)[nH]1)N1CCN(S(=O)(=O)c2ccccc2Br)CC1	?	21µM	.	.	?	.
O=C(Nc1ccc(N2CCOCC2)c(Cl)c1)c1c(F)c(F)c(F)c(F)c1F	16µM	23µM	.	.	.	.
C[C@@H](C(=O)NCCc1ccccc1F)N1C(=O)N2CCc3c([nH]c4ccccc34)[C@@]2(C)C1=O	9.2µM	11.6µM	.	.	.	.
